Laboratory results: the supplement of paper PMC7556523
Values without a mark were called inactive.

Assays:
[1] = test system: Sporothrix brasiliensis CBS 133006; assay: growth inhibition relative to untreated control; higher = more growth inhibition (more antifungal activity), active = 80 or more; extreme values may be limits of the assay; settings: 1 µM; 48 h
In short: (§1)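 Each value is the percent growth inhibition compared with cells left untreated. Reference isolates were grown as yeast-form cells in brain heart infusion broth with 2% glucose for 7 days at 36°C, then exposed at 1 x 10^5 CFU/ml to library compounds at a final 1 μM for 48 h at 35°C in 5% CO2. Growth was inspected visually under an inverted light microscope and quantified by spectrophotometric readings, with runs in quadruplicate.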

[2] = test system: Sporothrix schenckii ATCC 32286; assay: as above; settings: 1 µM; 48 h
In short: as §1

| Compound | growth inhibition [1] | growth inhibition [2] |
| --- | --- | --- |
| CN1CCN(c2cc(-c3ccc(F)cc3)nc(-c3ccncc3)n2)CC1 | 7% | 12.2% |
| COc1ccc(C2=NN(C3CCCCCC3)C(=O)C2(C)C)cc1OCCCCOc1ccc(-c2nn[nH]n2)cc1 | 6.25% | 0% |
| CC(=O)N1CCc2cc3nc(C)cc(C)c3cc21 | 4% | 0% |
| CO[C@H]1/C=C\O[C@@]2(C)Oc3c(C)c(O)c4c(O)c(/c(=C/NN5CCN(C)CC5)c(O)c4c3C2=O)=N\C(=O)/C(C)=C\C=C/[C@H](C)[C@H](O)[C@@H](C)[C@@H](O)[C@@H](C)[C@H](OC(C)=O)[C@@H]1C | 3% | 11.2% |
| NS(=O)(=O)c1cncc(-c2ccc3nccc(-c4cn[nH]c4)c3n2)c1 | 5.5% | 2% |
| CNC(=O)CNc1nc(-c2ccccn2)nc2scc(-c3ccccc3)c12 | 9.5% | 3.75% |
| CCS(=O)(=O)N(Cc1ccco1)Cc1cc2ccc(C)cc2nc1O | 2.5% | 2% |
| CNc1nnc(Sc2cnn(-c3ccccc3)c(=O)c2Cl)s1 | 6% | 0% |
| O=C1Nc2ccc(Br)cc2C12NCCc1c2[nH]c2ccccc12 (stereo not given) | 18.8% | 4.75% |
| CC(C)(C)c1cc(C(=O)N2CCN(c3nccnc3C#N)CC2)n(Cc2ccccc2)n1 | 25.8% | 15.8% |
| O=C(NCCN1CCCC1)c1cc(NCCN2CCOCC2)nc2ccc(Cl)cc12 | 4.5% | 0% |
| COc1cc(NC(=O)Cc2nn(C)c(=O)c3ccccc23)ccc1Cl | 4.5% | 0% |
| COc1cc(Br)cc2cc(C(=O)Nc3cccc(C(F)(F)F)c3)c(=O)oc12 | 11.5% | 6.75% |
| CCc1ccccc1-n1c(C)cn2c3c(=O)n(C(C(=O)OC)C(C)C)c(=O)n(C)c3nc12 (stereo not given) | 15.8% | 0% |
| CC(=O)N(CCN(C(=O)c1ccc(F)cc1)c1ccccc1)c1ccccc1 | 13% | 0% |
| Cc1nc(-c2ccccn2)nc(N2CCC(Cc3ccccc3)C2)c1Cl (stereo not given) | 63% | 13% |
| COc1ccc(Oc2ccc([C@@H](C)N(C)c3ncc4c(N)nc(N)nc4n3)cc2)cc1 | 5.75% | 4.25% |
| COc1cccc(-c2nc3c(N4CCCC4)cccc3n2CC2CCCN2)n1 (stereo not given) | 0% | 9.5% |
| COc1ccc2nccc(NC(=O)C3CCN(CCc4ccc(Cl)cc4)CC3)c2n1 | 39% | 0% |
| CCOC(=O)c1c(NC(=O)c2c(F)c(F)c(F)c(F)c2F)sc(C(N)=O)c1C | 13.8% | 0% |
| Cc1[nH]c2ccccc2c1C(c1cccs1)N1CCN(C)CC1 (stereo not given) | 4.75% | 15.2% |
| CC(C)(C)OC(=O)N1CCN(c2nccc(-c3ccc(-c4ccc(Cl)cc4)s3)n2)CC1 | 8% | 1% |
| CC(C)(C)c1cc(C(=O)Nc2cccnc2)cc(C(=O)Nc2cccnc2)c1 | 6% | 4% |
| COc1ccccc1C(C)NCC(=O)Nc1cc(C(F)(F)F)ccc1Cl (stereo not given) | 9.75% | 0% |
| Cc1cccc(Cn2ccc(NC(=O)c3ccc4c(c3)OCO4)n2)c1 | 7.5% | 7.25% |
| CC(C)n1nc(-c2cc3c(Cl)cccc3[nH]2)c2c(N)ncnc21 | 15% | 16.8% |
| COc1cncc(-c2cncc(N3CCN(c4ccncc4)CC3)n2)c1 | 34.2% | 0% |
| CC(C(=O)N1CCCC1)N1CCN(S(=O)(=O)c2ccc(C(C)(C)C)cc2)CC1 (stereo not given) | 37.5% | 7% |
| COc1ccc(-c2nn(C(C)C)c3ncnc(N)c23)cc1OC | 6% | 14.2% |
| CC(=O)NCC1CN(c2ccc(-c3ccc(CO)cc3)c(F)c2)C(=O)O1 (stereo not given) | 4% | 13.2% |
